# USP28 inh: inhibitors of human USP28 deubiquitinase | inhibition, % at 25 µM | Ubiquitin carboxyl-terminal hydrolase 28 (Homo sapiens), Q96RU2 | purified USP28, Ub-rhodamine cleavage fluorescence, 30 min | 3% of 47,000 active
# Target sequence (Q96RU2 whole entry, looked up): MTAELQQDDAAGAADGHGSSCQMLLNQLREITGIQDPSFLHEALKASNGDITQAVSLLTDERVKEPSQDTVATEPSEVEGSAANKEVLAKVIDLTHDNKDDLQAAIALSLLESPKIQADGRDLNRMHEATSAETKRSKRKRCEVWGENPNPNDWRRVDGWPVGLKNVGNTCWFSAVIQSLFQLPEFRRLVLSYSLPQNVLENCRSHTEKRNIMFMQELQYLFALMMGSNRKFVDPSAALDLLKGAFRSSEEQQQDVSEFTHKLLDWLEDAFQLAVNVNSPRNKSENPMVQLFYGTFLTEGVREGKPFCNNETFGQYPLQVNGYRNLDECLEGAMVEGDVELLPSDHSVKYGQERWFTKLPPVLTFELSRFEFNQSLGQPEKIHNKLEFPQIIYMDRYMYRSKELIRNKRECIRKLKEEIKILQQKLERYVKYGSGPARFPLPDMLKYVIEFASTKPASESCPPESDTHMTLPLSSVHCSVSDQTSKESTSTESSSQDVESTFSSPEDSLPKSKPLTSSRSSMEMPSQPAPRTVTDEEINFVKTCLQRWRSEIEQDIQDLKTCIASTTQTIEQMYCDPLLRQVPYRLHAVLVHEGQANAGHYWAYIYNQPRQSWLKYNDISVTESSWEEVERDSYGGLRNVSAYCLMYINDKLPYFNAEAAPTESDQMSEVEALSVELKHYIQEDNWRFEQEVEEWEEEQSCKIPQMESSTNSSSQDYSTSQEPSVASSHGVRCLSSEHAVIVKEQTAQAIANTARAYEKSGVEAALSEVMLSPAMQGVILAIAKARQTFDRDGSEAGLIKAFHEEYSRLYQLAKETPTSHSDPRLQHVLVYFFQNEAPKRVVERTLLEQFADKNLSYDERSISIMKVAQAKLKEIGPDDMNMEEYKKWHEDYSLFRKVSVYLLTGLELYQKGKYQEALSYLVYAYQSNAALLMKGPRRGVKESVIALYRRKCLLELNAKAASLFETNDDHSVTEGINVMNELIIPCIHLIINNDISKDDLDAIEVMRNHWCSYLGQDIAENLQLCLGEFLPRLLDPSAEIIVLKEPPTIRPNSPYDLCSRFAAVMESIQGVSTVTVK
# USP17 block: inhibitors of human USP17 deubiquitinase | purified USP17, Ub-rhodamine cleavage fluorescence, 3 h | Ubiquitin carboxyl-terminal hydrolase 17-like protein 5 (Homo sapiens), A8MUK1 | inhibition, % at 50 µM | 6.5% of 47,000 active
# OTUD3 block: inhibitors of human OTUD3 deubiquitinase | AID 1645858, 2021 | inhibition, % at 25 µM | 0.7% of 47,000 active | purified OTUD3, Ub-rhodamine fluorescence, 2 h
# USP30 inh: inhibitors of human USP30 deubiquitinase | AID 1645860, 2021 | Ubiquitin carboxyl-terminal hydrolase 30 (Homo sapiens), Q70CQ3 | 5.3% of 47,000 active | inhibition, % at 25 µM | purified USP30, Ub-rhodamine cleavage fluorescence
# * marks the source's active call; other numbers are inactive results; / = no result given. Only some compounds are listed: those with a hit (about 12% of all), similar ones and a draw of the others. Rule as the data show it: active = inhibition above about 30%; inactive = the rest.
SMILES,USP28 inh,USP17 block,OTUD3 block,USP30 inh
COc1cccc(S(=O)(=O)N2CCOC(c3nccnc3N)C2)c1 (stereo not drawn),-10,-20,-9,-1
O=C(COc1ccc2c(c1)OCO2)Nc1ccc2c(c1)CCC2,30,16,22,6
Cc1cc(C)cc(NS(=O)(=O)c2cc3c4c(c2)CC(=O)N4CCC3)c1,4,-12,-9,-7
CC1=C(C(=O)NCc2ccccc2)C(c2ccc(C)cc2)n2ncnc2N1 (stereo not drawn),9,11,11,34*
CCc1nc(SCc2ccccc2C)c2oc3ccccc3c2n1,9,29,6,32*
O=C(Cc1cc(-c2ccccc2)on1)NCc1c(F)cccc1F,27,53*,7,23
CN1C(=O)COc2ccc(NC(=O)c3cc(-c4ccccc4)on3)cc21,12,74*,13,27
COc1cccc(CC(=O)Nc2cnc(-c3ccc(Cl)cc3)nc2)c1,9,37*,0,2
COc1ccccc1N(CC(=O)NCc1ccc(F)cc1)C(=O)CCC(=O)Nc1ccccn1,7,3,2,35*
CCOC(=O)N1CCC(NC(=O)c2cnn3c(-c4ccccc4)ccnc23)CC1,3,32*,0,40*
O=C(Nc1cccc(C(F)(F)F)c1)c1ccccc1Cc1ccccc1,26,35*,23,18
C[C@H](Cc1cc2c(cc1O)OCO2)[C@@H](C)Cc1cc2c(cc1O)OCO2,97*,100*,93*,93*
O=c1[nH]c(CSc2n[nH]c(-c3ccncc3)n2)nc2ccccc12,-4,1,-5,-14
Cc1ccc(Nc2nc(O)c(CC(=O)Nc3ccccc3C)s2)cc1C,4,74*,13,15
Oc1sc(C=Nc2cc(Cl)ccc2Cl)c2ccccc12,0,54*,-11,-58
O=C(NC1CCCc2ccccc21)c1cnn(-c2ccccc2)c1-n1cccc1 (stereo not drawn),16,13,18,32*
COc1ccccc1CNC(=O)c1cc(-c2ccccn2)n[nH]1,3,/,14,11
Cc1nn(C)cc1C(=O)N1CCC2(CC1)CC1(CO2)Nc2ccccc2-n2cccc21 (stereo not drawn),-20,38*,-20,-36
CCc1cc(C(=O)c2ccc(OC)cc2)c(NC(=O)CN2CCCCC2)s1,19,5,28,74*
Cc1ccccc1NC(=O)c1ccn(COc2ccc(Cl)cc2)n1,59*,19,10,19
O=C(Nc1ccc2c(c1)OCO2)C(Cc1cc(Cl)cc2c1OCOC2)C(=O)c1ccccc1 (stereo not drawn),-4,0,1,2
COc1c(C)c(C(O)C(C)O)c2[nH]c3ccc(CC=C(C)C)cc3c2c1O (stereo not drawn),48*,99*,-47,48*
Cc1ccc(NC(=O)Nc2cccn3nc(C)nc23)cc1,47*,1,1,14
CCc1c(C(C)S(=O)(=O)c2ccccc2)[nH]c(=O)n1Cc1ccc(OC)c(OC)c1 (stereo not drawn),-9,3,1,-3
Cc1cc2cccc(C)c2nc1SCC(=O)NCc1ccccc1,20,29,10,47*
SMILES,USP28 inh,USP17 block,OTUD3 block,USP30 inh
COc1ccc(CCNC(=O)CN2C(=O)c3ccccc3C2c2c(C)[nH]c3ccccc23)cc1OC (stereo not drawn),0,-12,-4,-37
CS(=O)(=O)c1ccc(-c2nnc(NC(=O)c3ccco3)o2)cc1,9,6,10,10
Cc1cc(NC(=O)CN2CCCCC2Cn2cncn2)no1 (stereo not drawn),-4,5,4,-10
COc1ccc(C)cc1NC(=O)c1cc(-c2ccncc2)n[nH]1,-9,-5,-5,-25
CCC(NC(=O)C1c2ccccc2CCN1C(C)=O)c1ccc(OC)cc1 (stereo not drawn),5,4,10,-9
Cn1c(=O)[nH]c(=O)c2c1nc1n(CCc3ccccc3)c(-c3ccccc3)cn21,5,54*,0,50*
CCOc1ccc(CCNC(=O)c2cc3c(s2)CS(=O)(=O)C3)cc1OCC,39*,/,2,6
Cc1nnc(SCC(=O)c2ccc3ccccc3c2)n1Cc1ccccc1,1,0,-3,6
COc1ccc(CN(C(=O)c2cc(-c3ccc(C)cc3)on2)C2CCS(=O)(=O)C2)cc1 (stereo not drawn),17,25,3,50*
O=C(Nc1ccccc1-c1nc2ccccc2[nH]1)c1sc2ccccc2c1Cl,-6,83*,-8,4
COc1ccccc1NS(=O)(=O)c1ccc(C(=O)NCc2ccc(S(N)(=O)=O)cc2)cc1,16,14,8,10
O=C(NCc1ccc2c(c1)OCO2)c1cc([N+](=O)[O-])ccc1N1CCCCC1,23,6,24,33*
NC(=O)c1nnn(-c2ccc(NC(=O)c3ccc(F)c(F)c3)cc2)n1,0,64*,-1,0
COc1ccc(CC(=O)N2CCc3cc(OC)c(OC)cc3C2COc2ccc([N+](=O)[O-])cc2)cc1 (stereo not drawn),13,2,10,44*
Cc1ccc(NC(=O)c2ccc(N3C(=O)C(C)CS3(=O)=O)cc2Cl)cc1C (stereo not drawn),39*,-2,0,-1
CC(C(=O)NCc1ccc(F)cc1)n1cccc1C(=O)c1ccccc1 (stereo not drawn),8,0,74*,-22
COc1ccc(-c2nonc2NC(=O)Cc2ccccc2)cc1,-26,11,4,19
O=c1cc(CN2CCN(c3ccccc3F)CC2)c2cc3c(cc2o1)CCC3,0,6,7,12
O=C(c1ccc(Br)o1)N(Cc1ccccc1Cl)c1ccccn1,31*,18,17,21
Cc1nc2cc(-c3noc(-c4cccc5[nH]ccc45)n3)ccc2o1,42*,36*,-6,5
O=S(=O)(Nc1ccc(-c2ccccc2)cc1)c1ccc2c(c1)OCCO2,9,2,0,25
Cc1ccc2c(c1)[C@]1(C(=O)N2)N2CCC[C@H]2[C@@H](C(=O)c2ccc3c(c2)OCO3)[C@]12C(=O)Nc1ccccc12,-4,5,-5,-18
Cc1ccc2nc(-c3cc4ccc(C)c(C)c4[nH]c3=O)c(NC3CCCC3)n2c1,-2,41*,-8,-18

# Compound activity as filed in PubChem.
